Shown are actives, neighbours in structure and some others; about 4.8% of the full set was active somewhere.
IL1B secr inh: blocks inflammasome-driven IL-1 beta release; THP-1 LPS/ATP IL-1B secretion, AlphaLISA, 16 h; hits give low values; activity change, % at 57.5 µM; 4.7% of 360,000 active; in the data active = activity change below about -50%; inconclusive = mostly about -30% to -49%
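Secreted IL-1B measured by AlphaLISA bead assay after 16 h compound exposure of THP-1 cells; compounds (final up to 57.5 uM) added 1 h before LPS (250 ng/mL) and ATP (1.25 mM) stimulation; lower signal means less secretion.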
USP2a block: blocks human ubiquitin-specific protease USP2a; Potency, µM (titrated, usually from 38.3 µM), most hits filed as inhibitors; O75604; USP2 core, Ub-CHOP2 coupled fluorogenic reporter, 485/531; 0.01% of 330,000 active
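Deubiquitinase activity read as fluorescence (485/531 nm) after Ub-CHOP2 cleavage activates the enterokinase reporter on its substrate; USP2 core 10nM, Ub-CHOP2 and substrate 25nM each, 30min compound preincubation then 60min RT; data normalized to NEM, curves fitted.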
USP1 inh: USP1/UAF1 (human) deubiquitinase inhibition; Potency, µM (titrated, usually from 57.1 µM), actives largely listed as inhibitors; recombinant USP1/UAF1, Ub-Rhodamine cleavage fluorescence; 0.23% of 390,000 active; also: nearly all actives have a fitted effect of over 60% in size
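1 nM enzyme complex + cpd, 15 min RT; start with Ub-Rho 150nM final; kinetic fluorescence ex 480/em 540, 6 reads q60 s. Buffer 50mM HEPES pH 7.8, 0.5mM EDTA, 0.1 mg/ml BSA, 1mM TCEP, 0.01% Tween-20.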
ATXN2 expr inh: ATXN2 expression inhibition. HEK-293 ATXN2-luciferase reporter, luminescence, 24 h. AID 1745845. Potency, µM (highest dose often 57 µM), usual class: inhibitors. 0.72% of 360,000 active; also: nearly all actives have a fitted effect of over 55% in size
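qHTS (up to 57 uM final) was run with 24 h compound exposure of reporter cells at 37 °C. Each well was multiplexed: SteadyGlo luminescence measured ATXN2-luciferase expression after a fluorogenic Gly-Phe-AFC viability readout (25 uM final).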
ATXN viability: reduces viability in counter-screen for ATXN expression inhibitors | S2 cells (HEK-293 line with an ATXN2-luciferase reporter) viability, CellTiter-Fluor protease fluorescence, 24 h | Potency, µM (series often up to 56.7 µM), most hits filed as cytotoxic | 0.49% of 400,000 active | AID 651635; also: nearly all actives have a fitted effect of over 40% in size
A number is an active result. Unless noted, calls follow the shape of the dose curve; as a rule, active = well fitted curve in the direction sought with a large enough effect; inconclusive = small, poorly fitted or top-dose-only effect, or another doubt; inactive = no such curve, though single readings can be large; an effect the other way counts as inactive or inconclusive.

What do the screens show for `COc1ccc(NC(=O)/C(C#N)=C/c2ccc(-c3ccc(Cl)c(C(=O)O)c3)o2)cc1`?
IL1B secr inh: inactive; USP2a block: inactive; USP1 inh: inactive; ATXN2 expr inh: inactive; ATXN viability: inactive

How did COC(=O)[C@@H]1CCCN1Cc1ccc2c(c1)CN(Cc1cc(OC)c3c(c1)OCO3)CCO2 do in these assays?
ATXN viability: inactive

What do the screens show for `c1ccc(NC2=NCCN2CC2CCC2)cc1`?
IL1B secr inh: inactive; USP2a block: inactive; USP1 inh: inactive; ATXN2 expr inh: inactive; ATXN viability: inactive

How did Cc1ccc(N2CC(C(=O)Nc3nccs3)CC2=O)cc1Cl (centres undefined) do in these assays?
IL1B secr inh: inactive; USP2a block: inactive; USP1 inh: inactive; ATXN2 expr inh: 6.31µM; ATXN viability: inactive

What do the screens show for `CCn1[nH]c(=O)c(=Nc2c(C)n(C)n(-c3ccccc3)c2=O)cc1-c1ccc(Cl)cc1`?
IL1B secr inh: -52; USP2a block: inactive; USP1 inh: inactive; ATXN2 expr inh: inactive; ATXN viability: inactive

Results for Fc1ccc(Nc2nc(SCc3cccc(F)c3)nc3ccccc23)cc1 ?
USP1 inh: inactive

Results for Cc1oc(-c2ccccc2)nc1CCC(=O)c1ccc(CC2SC(=O)NC2=O)cc1 (centres undefined) ?
ATXN2 expr inh: inactive; ATXN viability: inactive

Results for O=C(CC12CC3CC(CC(C3)C1)C2)Nc1cccc2nc(NCCNCCO)ccc12 ?
ATXN2 expr inh: inactive

Results for CCOC(=O)c1sc(NC(=O)c2cc(-c3ccccc3)nc3ccccc23)c(C#N)c1C ?
IL1B secr inh: -62; USP2a block: inactive; USP1 inh: inactive; ATXN2 expr inh: inconclusive; ATXN viability: inconclusive

What do the screens show for `O=C(CCl)N=c1sccn1Cc1cccc2ccccc12`?
IL1B secr inh: -101.8; USP2a block: inactive; USP1 inh: inactive; ATXN2 expr inh: 0.0299µM; ATXN viability: inconclusive

How did Cc1ccc(C)n1Cc1ccc(C(=O)O)cc1 do in these assays?
IL1B secr inh: inactive; USP2a block: inconclusive; USP1 inh: 25µM; ATXN2 expr inh: inactive; ATXN viability: inconclusive

What do the screens show for `Cc1nc2ccc(NC(=O)c3nn(CC(C)C)c(=O)c4ccccc34)cc2s1`?
IL1B secr inh: -85.5; USP2a block: inactive; USP1 inh: inactive; ATXN2 expr inh: inactive; ATXN viability: inconclusive

Results for Cc1nc(/N=C(\N)NC(=O)c2ccccc2)nc2ccccc12 ?
IL1B secr inh: inactive; USP2a block: inactive; USP1 inh: inactive; ATXN2 expr inh: inactive; ATXN viability: inactive

Results for CC(C)(C)c1cc(NC(=O)Nc2ccc(Br)cc2Cl)no1 ?
IL1B secr inh: -57; USP2a block: inactive; USP1 inh: inactive; ATXN2 expr inh: inactive; ATXN viability: inactive

Results for FC(F)(F)c1ccc(N2CCN(c3cc(-c4ccccc4)nc4ncnn34)CC2)nc1 ?
IL1B secr inh: -61; USP2a block: inactive; USP1 inh: inactive; ATXN2 expr inh: inconclusive; ATXN viability: inactive

What do the screens show for `COc1ccc(-n2c(-c3ccc(Br)cc3)c[n+]3c2SC(C)C3)cc1` (centres undefined)?
IL1B secr inh: -97; USP2a block: inactive; USP1 inh: inactive; ATXN2 expr inh: inactive; ATXN viability: inactive

What do the screens show for `COc1ccc2nc(C)cc(Nc3ccccc3OC)c2c1`?
IL1B secr inh: inactive; USP1 inh: inactive; ATXN viability: inactive

Results for Nc1nc(=O)n([C@H]2C[C@H](O)[C@@H](CO)O2)cc1F ?
ATXN2 expr inh: 0.31µM

Results for Cc1ccc2c(c1)c1c(n2CC(O)CN2CCOCC2)CCCC1 (centres undefined) ?
USP2a block: inactive

What do the screens show for `CCOC(=O)C(C(=O)OCC)C(Nc1ccc(Br)cc1)c1ccccc1` (centres undefined)?
IL1B secr inh: -71; USP2a block: inactive; USP1 inh: inactive; ATXN2 expr inh: inactive; ATXN viability: inactive

What do the screens show for `Cc1cnc(SCCN2CCOCC2)nc1C1CCCN(C(=O)c2cccc3c(C)c(C)[nH]c23)C1` (centres undefined)?
ATXN viability: inactive
